# Assay outcomes as filed in PubChem BioAssay.
# This excerpt belongs to a sample that is enriched for hits.
# Tgondii IFNg: T. gondii growth inhibition under IFN-gamma. Toxoplasma gondii growth in IFN-gamma-treated host cells; active compounds read low. activity change, negative = inhibition, % (no concentration beside the values). hit rate 3.8% among 69,000. AID 1259416; in the data active = activity change below about -70%, passing the limit was not always enough;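 also: host cells are HeLa cells infected with Toxoplasma gondii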
# Starred values were filed as active, the others as inactive; i = inactive; ! = not active in a repeat.
SMILES,Tgondii IFNg
Cc1oc(-c2ccc(OC(C)C)cc2)nc1Cn1c(=O)c2cccnc2n(-c2ccccc2)c1=O,34
O=C(c1ccc2ncnc(N3CCCC3)c2c1)N1CCCC1,-38
COc1ccc(-c2[nH]nc3c2C(C(=O)c2ccc(C)s2)CC(=O)N3)cc1OC (stereo not drawn),-4
Oc1ccc(OCc2ccccc2)cc1,-33
CCC(=O)OCC(=O)[C@@]1(OC(=O)CC)[C@@H](C)C[C@H]2[C@@H]3CCC4=CC(=O)C=C[C@]4(C)[C@@]3(Cl)[C@@H](O)C[C@@]21C,-74*!
CCc1ccc(NC(=O)NCC(c2cccnc2)c2cn(C)c3ccccc23)cc1 (stereo not drawn),259
CCCCOc1cc(CC2CNC(=O)N2)ccc1OC (stereo not drawn),-72*!
Cc1cc(C)cc(C(=O)NCCc2sc(-c3cccc(F)c3)nc2C)c1,-11
COc1cccc(NC(=O)Cn2c(=O)cc(C(=O)N3CCCCC3)c3ccccc32)c1,3
O=C(O)CN1CCN(C23CC4CC(CC(C4)C2)C3)CC1,0
Cc1ccn(CCC(=O)NCCN2Cc3ccccc3OC(c3ccccc3F)C2)n1 (stereo not drawn),7
Cc1ccc(NCc2c(-c3ccccc3)nn(C)c2C)cc1S(=O)(=O)N(C)C,12
Cc1occc1C(=O)N1CCC2(CCN(Cc3cccc(F)c3)C2=O)C1 (stereo not drawn),3
Cc1ccc(=O)n(CC(=O)NC(Cc2cccs2)c2ccccn2)n1 (stereo not drawn),10
CCn1cc(C(=O)NCc2nc(C)cc(C(F)(F)F)n2)c(C)n1,5
CC(C)N1CCNC(=O)C1CC(=O)NCc1cc2ccc(F)cc2[nH]c1=O (stereo not drawn),-3
N#Cc1ccsc1NS(=O)(=O)c1ccc(OC(F)(F)F)cc1,-47
Cc1ncc(CC(=O)N2CCc3[nH]nc(-c4ccccc4F)c3C2)c(=O)[nH]1,7
COc1ccc(-c2nc(C)c(CCNS(=O)(=O)c3ccc(C)c(C)c3)s2)cc1OC,282
CCCN1C(=O)CCc2cc(NC(=O)c3ccsc3)ccc21,-47
O=C(NCCc1csc(-c2ccc(F)cc2)n1)c1cccc(Br)c1,-87*
CCCN1C(=O)CCc2cc(NC(=O)Cc3ccc(OC)cc3Cl)ccc21,19
O=C(c1cncc(F)c1)N1CCCC2(CC1)CCN(CC1CC1)C2=O (stereo not drawn),-10
CC(C)c1nccc(CN2CCN(S(=O)(=O)c3ccccc3)CC2)n1,4
COc1cc(COc2ccc3c(C)c(Cc4ccccc4)c(=O)oc3c2)cc(OC)c1OC,-13
SMILES,Tgondii IFNg
Cc1ccc(C)c(NC(=O)N2CCC3(CC2)Nc2cc(C)ccc2-n2cccc23)c1,-54
CCOCC(=O)N1CCC2(CCC(=O)N2CCN2CCCC2)CC1,-89*
COc1ccc(C(O)c2nccc3cc(OC)c(OC)cc23)cc1OC (stereo not drawn),0
CCNC(=O)c1cc(S(=O)(=O)Nc2cc(OC)c(Cl)cc2OC)cs1,32
Cc1ccc(CN2C[C@@H]3OCC[C@@H]3[C@@H](C(=O)N3CCCC3)C2)s1,30
Cc1nc(Cl)c(Cc2ccccc2)c(N2CCCC2)n1,22
Cc1c(NC(=O)c2cc3nc(-c4ccccc4)cc(C)n3n2)c(=O)n(-c2ccccc2)n1C,-86*
CCOc1cc(C(=O)N2CCc3c([nH]c4ccccc34)C2c2cccnc2)cc(OCC)c1OCC (stereo not drawn),-67
Cc1ccc(C2c3[nH]c4ccccc4c3CCN2C(=O)c2ccc(Br)cc2)cc1 (stereo not drawn),246
COc1ccc(-c2nc(CN3C(=O)C(O)(c4cccc(F)c4)c4ccccc43)c(C)o2)cc1 (stereo not drawn),-74*
Nc1[nH]c(=O)ncc1F,-79*!
Cn1cc(-c2cnc(-c3ccccc3)nc2)cc1C(=O)NCCC#N,8
CCN1c2ccc(C)cc2C(=O)NC12CCN(C(=O)c1ccccc1OC)CC2,120
CCCCCN(C)C(=O)c1ncn2c1CN(CC1CC1)S(=O)(=O)c1ccccc1-2,-1
CC1C(c2ccc(F)cc2)=NOC1C(=O)NC(c1ccccc1)c1cccnc1 (stereo not drawn),-19
Cc1onc(-c2ccccc2)c1C(=O)N1C2CCC1CC(O)(c1cccnc1F)C2 (stereo not drawn),1
O=C(NC(=S)SCc1ccccc1)c1ccc(C(F)(F)F)cc1,-10
O=C(c1cccc(F)c1)N1CCc2c([nH]c3ccccc23)C1c1ccccc1 (stereo not drawn),-46
CC(C)CN1C(=O)CCc2cc(NC(=O)c3ccc4c(c3)OCO4)ccc21,-77*
c1ccc(OC2COC3(CCN(Cc4ccsc4)CC3)C2)nc1 (stereo not drawn),151
Cc1nn(C)c(C)c1CN(C(=O)c1cc2ncccn2n1)C1CC1,7
CCN1CCN(C2=NC(C(=O)Nc3ccc(OC)cc3)CC(=O)N2)CC1 (stereo not drawn),-24
N#CCOCc1nnn2c1CN(S(=O)(=O)C1CC1)CCC2,-3
COc1ccc(F)c(F)c1-c1nccn1CC1CCN(C(C)C)CC1,2
CC(=O)CC/C=C(\C)CC/C=C(\C)CC/C=C(\C)CCC=C(C)C,-77*
SMILES,Tgondii IFNg
COc1cc(C(=O)Nc2ccc(-c3nc(-c4ccc(C)cc4)co3)cc2)cc(OC)c1OC,16
CCC(C)Nc1ncnc2cc(OC)c(OC)cc12 (stereo not drawn),-1
CCCN(CC)C(=O)c1ccc2onc(-c3coc(CC)n3)c2c1,-70
Cn1ncc2c(NCc3cc(C(C)(C)C)n[nH]3)nc(C(C)(C)C)nc21,-75*
COc1ccccc1NC(=O)Nc1ccc(-c2nc(-c3cc(C)ccc3C)co2)cc1,-36
CN(C)CCC=C1c2ccccc2CCc2ccccc21,-75*!
Cc1ccc(-c2nc(-c3noc4ccc(C(=O)N5CCCO5)cc34)co2)cc1,29
CC(=O)NC(c1ccccn1)C1CCC(CNC(=O)CC(C)C)CC1 (stereo not drawn),-22
COc1ccc(C)cc1NC(=O)N1CCc2nc(-c3ccc(C)cc3)sc2C1,-13
Cc1cc(C)n(-c2ncnc3sc(-c4ccccc4)cc23)n1,-94*
CC1CCN(S(=O)(=O)c2ccc3c(c2)CCC(=O)N3CC(=O)N(Cc2ccccc2)C(C)C)CC1,-81*
Cc1c2oc3c(C)ccc(C(=O)N[C@@H]4C(=O)N[C@H](C(C)C)C(=O)N5CCC[C@H]5C(=O)N(C)CC(=O)N(C)[C@@H](C(C)C)C(=O)O[C@@H]4C)c3nc-2c(C(=O)N[C@@H]2C(=O)N[C@H](C(C)C)C(=O)N3CCC[C@H]3C(=O)N(C)CC(=O)N(C)[C@@H](C(C)C)C(=O)O[C@@H]2C)c(N)c1=O,-82*
CCCSCCCNc1nc(-c2nnc(-c3cccc(C)c3)o2)nc2ccccc12,-107*
CC(C)C(=O)N1CCCC2(CCCN2C(=O)CCc2ccccc2)C1 (stereo not drawn),35
COc1ccc(C(=O)O/N=C2\CCSc3ccc(F)cc32)cc1,80
O=C(c1cccc2nccnc12)N1CC(c2ccncc2)C1,-4
CCCCS(=O)(=O)N1CCc2ncnc(C3CC3)c2CC1,-15
Fc1ccc2nc(C3CCCCN3Cc3nnc(-c4ccco4)o3)[nH]c2c1 (stereo not drawn),-44
Cc1n[nH]c(C)c1C(NC(=O)CSC(C)C)C(=O)O (stereo not drawn),37
COc1ccccc1-c1cc(NC(=O)c2nnn(-c3ccc(Cl)cc3)c2C)n(C)n1,-78*
COc1cccc(C(=O)NCCc2sc(-c3ccc(F)cc3)nc2C)c1OC,-10
Cc1cc(C)n(Cc2nc(-c3ccc(NC(=O)c4ccccc4)cc3)oc2C)n1,1
CCOc1ccccc1NC(=O)N1CCC2(CC1)NC(=O)c1ccccc1N2C,0
Cc1ccc(Nc2nc(-c3nnc(-c4ccccc4)o3)nc3ccccc23)cc1Cl,5
CN1CC2(CCN(C(=O)CCn3nnc4ccccc43)C2)OC1=O (stereo not drawn),7
COC(=O)c1sccc1S(=O)(=O)Nc1ccc(C)cc1,11
C[C@@H]1CCCCO[C@@H](CN(C)S(=O)(=O)c2ccc(Cl)cc2)[C@@H](C)CN([C@H](C)CO)C(=O)c2cc(NC(=O)Nc3ccc(C(F)(F)F)cc3)ccc2O1,44
O=C(CSc1ncc(-c2ccc(Cl)cc2)n1CCC1=CCCCC1)N1CCCC1,-55
